# Shown are actives, neighbours in structure and some others; about 0.49% of the full set was active somewhere.
# EPAC2 agonist: EPAC2 (human) agonism; Potency, µM (doses to about 154 µM), inactives show at the highest dose activation, actives largely listed as activators; EPAC2 activation, biochemical qHTS; response scale: 100% = 6.5 mM cAMP response; hit rate 0.079% among 360,000; Q8WZA2; further: nearly all actives have a fitted effect of over 50% in size
#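 In this primary screen, activation is scored as increased exchange of BODIPY-GDP from Rap1B by 100 nM EPAC2, with 50 uM GDP as competitor. Signal is normalized to the 6.5 mM cAMP agonist control.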
# EPAC1 antag: antagonists of human EPAC1 | O95398 | EPAC1 GEF assay, Rap1b-BODIPY-GDP exchange fluorescence | Potency, µM (series often up to 115 µM), for inactives: top-dose activity change, negative = inhibition, usual class: inhibitors | hit rate 0.14% among 360,000 | AID 720709;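 further: plate controls were vehicle for no effect and positive control for full effect; nearly all actives have a fitted effect of over 50% in size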
# USP1 inh: inhibitors of human USP1/UAF1 deubiquitinase | O94782 | recombinant USP1/UAF1, Ub-Rhodamine cleavage fluorescence | Potency, µM (highest dose often 57.1 µM), for the others: top-dose activity change, negative = inhibition, most hits filed as inhibitors | hit rate 0.23% among 390,000 | AID 743255; further: on the % scale 0 is the no-effect control and ±100 the full control effect; nearly all actives have a fitted effect of over 60% in size
#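 1 nM enzyme complex + cpd, 15 min RT; start with Ub-Rho 150nM final; kinetic fluorescence ex 480/em 540, 6 reads q60 s. Buffer 50mM HEPES pH 7.8, 0.5mM EDTA, 0.1 mg/ml BSA, 1mM TCEP, 0.01% Tween-20.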
# EPAC1 agonist: agonists of human EPAC1; EPAC1 agonist qHTS, biochemical assay; response scale: 100% = response to 6.5 mM cAMP; hit rate 0.073% among 360,000; O95398; AID 720707; Potency, µM (highest dose often 154 µM), for inactives: at the highest dose activation, hits mostly activators; further: nearly all actives have a fitted effect of over 60% in size
#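 Fluorescent GDP-exchange assay: 100 nM EPAC1 with 250 nM Rap1B preloaded with BODIPY-GDP and 50 uM GDP; compounds tested as concentration series, 5 min at room temperature, then read every 5 min for 30 min (ex 480/em 540 nm); normalized to 6.5 mM cAMP.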
# EPAC2 antagonist: blocks human EPAC2 exchange factor. EPAC2 GEF exchange of Rap1B-BODIPY-GDP, fluorescence. hit rate 0.18% among 360,000. AID 720708. Potency, µM (highest dose often 114 µM), inactives show top-dose activity, negative = inhibition, hits mostly inhibitors; further: on the % scale 0 is the no-effect control and ±100 the full control effect; nearly all actives have a fitted effect of over 45% in size
# * marks the source's active call; other numbers are inactive results; ? = inconclusive; . = no result shown; + = active, no number. The call rests on the fitted dose curve; in most records, active means well fitted curve in the direction sought with a large enough effect; inconclusive means small, poorly fitted or top-dose-only effect, or another doubt; inactive means no such curve, though single readings can be large; an effect the other way counts as inactive or inconclusive. Potency means the concentration at half of the fitted maximal effect.
SMILES,EPAC2 agonist,EPAC1 antag,USP1 inh,EPAC1 agonist,EPAC2 antagonist
CC1=C(C(=O)OCc2ccc3c(c2)OCO3)C(c2ccccc2OCc2ccccc2)NC(=O)N1 (configuration not stated),-8%,-4%,-13%,8%,-1%
COCOCCn1cc(CN2CCS(=O)(=O)N(Cc3ccc(-c4ccc(C)cc4)cc3)C(CC(C)C)C2=O)nn1 (configuration not stated),10%,-9%,-11%,-18%,?
CCCCCCCCN1C(=O)[C@H](CC(=O)NCc2ccc(OC)c(OC)c2)C[C@@]2(C(=O)OC)CCCCC=C12,-10%,-28%,.,-25%,38µM*
O=C1C=C(O)c2cccc(O)c2C1=O,-5%,-24%,32µM*,-27%,4%
O=C(/C=C/c1ccco1)Nc1cccc(C(=O)Nc2ccccc2C(=O)O)c1,-7%,50µM*,-19%,-8%,-9%
COc1ccc(C2C(C(=O)c3cccs3)=C(O)C(=O)N2c2nncs2)cc1 (configuration not stated),-21%,-10%,2µM*,-7%,18%
C=CCn1c(NC(=O)c2ccccc2Cl)c(C#N)c2nc3ccccc3nc21,-1%,?,16µM*,8%,?
COc1ccc2nc(N3CCCCC3)c(C#N)cc2c1,18%,-7%,-4%,15%,-28%
CCOC(=O)c1cc(-c2ccccc2)n(CC(=O)NCc2ccccc2OC)c1C,.,.,-9%,.,.
CCOc1cc(/C=C2\SC(=Nc3ccc(CC)cc3)NC2=O)ccc1OCC(=O)O,2%,35µM*,-10%,?,3%
COc1ccc(-c2nnc(SCC(=O)NCc3ccccc3)nc2-c2ccc(OC)c(OC)c2)cc1OC,.,.,-6%,.,.
COCCNC(=O)c1cnn(-c2ccc(C)cc2C)c1C1CCN(C(=O)OC(C)(C)C)CC1,.,.,-13%,.,.
O=C(O)C(c1ccccc1)N1C(=O)/C(=C/c2cccs2)SC1=S (configuration not stated),-11%,-18%,-7%,-2%,56µM*
COc1cc(C)c2c(c1C=O)Oc1c(c(C)c(O)c3c1C(O)OC3=O)OC2=O (configuration not stated),-2%,-30%,16µM*,0%,?
Oc1ccc2ccccc2c1N=Nc1ccccc1F,5%,1%,-14%,6%,-7%
Oc1ccc(/C(Cc2ccccn2)=N\Nc2ccccc2)c(O)c1,8%,?,-9%,19%,45µM*
O=C1/C(=C\c2cccs2)Sc2ccc3ccccc3c21,1%,7%,32µM*,10%,-7%
O=C(N/N=C/c1cc(Br)c(O)c(Br)c1)c1cc2c(ccc3ccccc32)o1,8%,28µM*,?,-4%,-14%
Cc1ccc(NCc2cccn2-c2nnc(N3CCC(C(=O)NCc4ccc(F)cc4)CC3)s2)cc1,.,.,-25%,.,.
CC(=O)C1=C(c2ccc(Br)cc2)N(C(C)=O)n2c(nnc2C2CCCCC2)S1,.,.,-6%,.,.
Oc1ccc(/C=N/NC(=S)Nc2cccnc2)c(O)c1O,5%,?,?,7%,-9%
CCc1ccc(S(=O)(=O)N(C(=O)Oc2ccccc2)c2ccc3oc(C)c(C(=O)OC)c3c2)cc1,.,.,-14%,.,.
Cc1ccc(-c2nn3c(=O)cc(CN4CCN(C(=O)/C=C/c5ccccc5)CC4)nc3s2)cc1,.,.,-6%,.,.
CCc1cc(=O)oc2cc(C)cc(OCC(=O)N[C@@H](CSCc3ccccc3)C(=O)O)c12,7%,-16%,10%,-20%,56µM*
CCc1ccccc1NC(=O)CSc1nnc(COc2ccccc2Cl)o1,.,.,-8%,.,.
SMILES,EPAC2 agonist,EPAC1 antag,USP1 inh,EPAC1 agonist,EPAC2 antagonist
Cc1cc(C)c(NC(=O)COCc2cc(-c3cccs3)on2)c(C)c1,.,.,1%,.,.
COC1=CC(=O)C=C(OC)C1=O,2%,-29%,-7%,0%,-8%
CCOC(=O)c1c(NC(=O)/C=C/C(=O)O)sc(C)c1-c1ccc(C(C)(C)C)cc1,-18%,56µM*,32µM*,-12%,?
CN(Cc1ccccc1)c1ccc(-c2nc(-c3ccccn3)no2)cc1[N+](=O)[O-],.,.,-26%,.,.
CC(C)(C)OC(=O)N1CCC(c2c(C(=O)NCCN3CCOCC3)cnn2-c2ccc(F)cc2)CC1,.,.,-19%,.,.
CC(C)N(Cc1ccccc1)C(=O)Cn1ncc2c3ccccc3n(Cc3ccccc3)c2c1=O,.,.,-17%,.,.
O=C(O)CN1C(=O)/C(=C\c2ccccc2OCc2ccc(Cl)cc2Cl)SC1=S,-1%,?,?,5%,?
O=C(NCCOc1ccc(F)cc1)c1ccccc1SCc1ccccc1,9%,-7%,-12%,16%,50µM*
O=C1c2ccccc2C(=O)N1c1nc(-c2cccs2)cs1,10%,?,2%,8%,56µM*
C/C(=N\NS(=O)(=O)c1ccccc1)c1cc(Cl)cc(Cl)c1O,4%,18µM*,-9%,-11%,?
Cc1ccc(NC(=O)CSCC(=O)N(C)CCOc2ccc(Cl)cc2)cc1,0%,1%,-17%,6%,-15%
CCOC(=O)N1CCc2c(sc(NCc3sccc3C)c2C(=O)Nc2ccc(OC)cc2OC)C1,.,.,-23%,.,.
CC1(C(=O)NS(=O)(=O)c2cccc(F)c2)CCN1C(=O)C1(c2ccc(Cl)cc2)CCC1 (configuration not stated),3%,-19%,.,-4%,?
Cc1cccc(N=C2C(=O)Nc3c(Cl)cccc32)c1,7%,-6%,-20%,9%,-5%
O=C(COc1ccc(Cl)cc1)Nc1c(-c2cccs2)nc2ccccn12,1%,-3%,-10%,-6%,3%
Cc1ccnc(NS(=O)(=O)c2ccc(NC(=O)Cc3c(F)cccc3Cl)cc2)n1,7%,0%,-25%,-3%,?
Cc1[nH]n(-c2ncc(-c3ccccc3)s2)c(=O)c1C(c1ccc(Br)cc1)C(C#N)C#N (configuration not stated),3%,16µM*,-24%,10%,-18%
Cc1cc(C)c(S(=O)(=O)/N=C2/C=C(SCC(=O)O)C(=O)c3ccccc32)cc1C,9%,?,25µM*,20%,-15%
O=[N+]([O-])c1cc(Cl)ccc1NCCc1ccccn1,-3%,-14%,-9%,-2%,56µM*
CC(=O)NC(c1ccc(Cl)cc1)c1ccc2cccnc2c1O (configuration not stated),9%,-12%,8%,-2%,20µM*
COc1cc(OC)c(NC(=O)N2CCc3cc(OC)c(OC)cc3C2CC(=O)O)cc1Cl (configuration not stated),.,.,1%,.,.
Cc1cc(/C=N/NC(N)=S)c(O)c(/C=N/NC(N)=S)c1,?,-13%,?,40µM*,25%
CCc1ccc(S(=O)(=O)/N=C2/C=C(Sc3ncn[nH]3)C(=O)c3ccccc32)cc1,10%,?,1.8µM*,1%,40µM*
O=C(N/N=C/c1c(O)ccc2ccccc12)c1cccnc1,0%,?,-29%,14%,11%
CCOC(=O)c1cc(OC(=O)c2ccc(C)cc2)n(-c2ccccc2)n1,.,.,-23%,.,.
Cc1ccc(-c2noc(CN(C3CCCCC3)S(=O)(=O)c3ccc(F)cc3)n2)cc1,.,.,-2%,.,.

# Assay outcomes from PubChem BioAssay.
